Binding signal data for ten sequences are collected here from paper PMC8384837, “Expanding the binding specificity for RNA recognition by a PUF domain”.

Holding throughout (assay): yeast three-hybrid, YBZ-1, SC-Leu-His + 0.5 mM 3-AT, 4 days
Common to all, as to details: tags: N-Gal4 AD-HA kept; label: inside an RPR1-promoter hybrid RNA with tandem MS2 sites; ssRNA

Test [1] addresses PUM1 PUF domain R4-ACS (Homo sapiens, UniProt Q14671 828-1176, N971A;H972C;Q975S). The method, boiled down:
(§1)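 The interaction score is the log change in variant frequency from input to selection. Scores were computed in log2 with a pseudocount of 1 for absent variants, using Illumina sequencing of PCR-amplified repeat regions. The input came from four days on SC-Leu and the selection from four days on SC-Leu-His + 0.5 mM 3-AT. The cells were strain YBZ-1 (LexA–MS2 coat fusion, HIS3 reporter) co-expressing Pumilio-1 PUF domain libraries and matching RNA elements from a centromeric plasmid.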

Test [2] deals with PUM1 PUF domain R4-ERQ (Homo sapiens, UniProt Q14671 828-1176, N971E;H972R). The method, boiled down:
as §1

For test [3], the target named is PUM1 PUF domain R4-GFP (Homo sapiens, UniProt Q14671 828-1176, N971G;H972F;Q975P). Summed up: as §1
The target of test [4] is PUM1 PUF domain R4-APA (Homo sapiens, UniProt Q14671 828-1176, N971A;H972P;Q975A). The method, boiled down:
as §1

Test [5] has as its target PUM1 PUF domain R3-TRS (Homo sapiens, UniProt Q14671 828-1176, C935T;Q939S). Summed up:
as §1

The target of test [6] is PUM1 PUF domain R3-MWP (Homo sapiens, UniProt Q14671 828-1176, C935M;R936W;Q939P). Summed up:
as §1

The target in test [7] is PUM1 PUF domain R3-LYL (Homo sapiens, UniProt Q14671 828-1176, C935L;R936Y;Q939L). The method, boiled down:
as §1

The target in test [8] is PUM1 PUF domain R3-RRG (Homo sapiens, UniProt Q14671 828-1176, C935R;Q939G). Summed up:
as §1

In test [9] the target is PUM1 PUF domain R7-RPV (Homo sapiens, UniProt Q14671 828-1176, S1079R;N1080P;E1083V). The method, boiled down:
as §1

In test [10] the target is PUM1 PUF domain R7-ERA (Homo sapiens, UniProt Q14671 828-1176, S1079E;N1080R;E1083A). Summed up:
as §1

In test [11] the target is PUM1 PUF domain R3-PHQ (Homo sapiens, UniProt Q14671 828-1176, C935P;R936H). The method, boiled down:
as §1

Test [12] has as its target PUM1 PUF domain R8-PWW (Homo sapiens, UniProt Q14671 828-1176, N1122P;Y1123W;Q1126W). Summed up:
as §1

For test [13], the target named is PUM1 PUF domain R4-VGL (Homo sapiens, UniProt Q14671 828-1176, N971V;H972G;Q975L). Summed up: as §1
For test [14], the target named is PUM1 PUF domain R3-GCW (Homo sapiens, UniProt Q14671 828-1176, C935G;R936C;Q939W). Summed up: as §1
The target in test [15] is PUM1 PUF domain R4-GRI (Homo sapiens, UniProt Q14671 828-1176, N971G;H972R;Q975I). The method, boiled down:
as §1

Test [16] deals with T1, PUM1 PUF domain R6-RWG (Homo sapiens, UniProt Q14671 828-1176, N1043R;Y1044W;Q1047G).
T1 sequence: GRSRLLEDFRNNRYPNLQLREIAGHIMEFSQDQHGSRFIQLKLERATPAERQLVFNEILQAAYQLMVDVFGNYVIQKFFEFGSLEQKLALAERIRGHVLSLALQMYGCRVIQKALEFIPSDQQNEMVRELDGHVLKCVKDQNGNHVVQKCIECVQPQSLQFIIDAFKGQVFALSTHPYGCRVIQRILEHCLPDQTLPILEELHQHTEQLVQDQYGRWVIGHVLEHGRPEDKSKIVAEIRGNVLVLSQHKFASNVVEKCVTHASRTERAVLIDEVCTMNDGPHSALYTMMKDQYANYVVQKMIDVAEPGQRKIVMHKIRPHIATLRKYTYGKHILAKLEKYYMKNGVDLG
Summed up:
as §1

Test [17] concerns the target PUM1 PUF domain R5-KSC (Homo sapiens, UniProt Q14671 828-1176, C1007K;R1008S;Q1011C). Summed up:
as §1

Test [18] deals with PUM1 PUF domain R3-RSQ (Homo sapiens, UniProt Q14671 828-1176, C935R;R936S). Summed up:
as §1

Test [19] addresses PUM1 PUF domain R5-IHR (Homo sapiens, UniProt Q14671 828-1176, C1007I;R1008H;Q1011R). The method, boiled down:
as §1

For test [20], the target named is PUM1 PUF domain R5-KHV (Homo sapiens, UniProt Q14671 828-1176, C1007K;R1008H;Q1011V). The method, boiled down:
as §1

PUM1 PUF domain R3-TRS, sequence (Q14671 828-1176 C935T/Q939S): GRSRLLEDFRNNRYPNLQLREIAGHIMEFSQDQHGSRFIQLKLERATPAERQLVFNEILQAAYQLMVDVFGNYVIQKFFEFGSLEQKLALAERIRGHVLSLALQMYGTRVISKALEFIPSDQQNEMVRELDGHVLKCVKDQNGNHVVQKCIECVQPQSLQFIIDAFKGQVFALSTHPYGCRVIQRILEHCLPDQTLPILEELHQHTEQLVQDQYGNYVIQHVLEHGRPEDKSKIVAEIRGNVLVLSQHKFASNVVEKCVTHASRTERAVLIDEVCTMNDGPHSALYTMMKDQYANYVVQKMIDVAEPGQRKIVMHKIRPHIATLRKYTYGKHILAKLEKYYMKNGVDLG
PUM1 PUF domain R3-LYL, sequence (Q14671 828-1176 C935L/R936Y/Q939L): as the sequence (Q14671 828-1176 C935T/Q939S) above, with T108L, R109Y, S112L counted along it
PUM1 PUF domain R4-GFP, sequence (Q14671 828-1176 N971G/H972F/Q975P): as the sequence (Q14671 828-1176 C935T/Q939S) above, with T108C, S112Q, N144G, H145F, Q148P counted along it
PUM1 PUF domain R4-ACS, sequence (Q14671 828-1176 N971A/H972C/Q975S): as the sequence (Q14671 828-1176 C935T/Q939S) above, with T108C, S112Q, N144A, H145C, Q148S counted along it
PUM1 PUF domain R7-RPV, sequence (Q14671 828-1176 S1079R/N1080P/E1083V): as the sequence (Q14671 828-1176 C935T/Q939S) above, with T108C, S112Q, S252R, N253P, E256V counted along it
PUM1 PUF domain R3-MWP, sequence (Q14671 828-1176 C935M/R936W/Q939P): as the sequence (Q14671 828-1176 C935T/Q939S) above, with T108M, R109W, S112P counted along it
PUM1 PUF domain R4-ERQ, sequence (Q14671 828-1176 N971E/H972R): as the sequence (Q14671 828-1176 C935T/Q939S) above, with T108C, S112Q, N144E, H145R counted along it
PUM1 PUF domain R3-RSQ, sequence (Q14671 828-1176 C935R/R936S): as the sequence (Q14671 828-1176 C935T/Q939S) above, with T108R, R109S, S112Q counted along it
PUM1 PUF domain R3-PHQ, sequence (Q14671 828-1176 C935P/R936H): as the sequence (Q14671 828-1176 C935T/Q939S) above, with T108P, R109H, S112Q counted along it
PUM1 PUF domain R8-PWW, sequence (Q14671 828-1176 N1122P/Y1123W/Q1126W): as the sequence (Q14671 828-1176 C935T/Q939S) above, with T108C, S112Q, N295P, Y296W, Q299W counted along it

On to “GGCUAGAACUAGUGGAUCCCCCGGCGCCCGGCGGCUCGAGCCCGGGUAAGUGUACAUAGUCUGCAUGCCGCCGGGCGCCAUGCCUGCAGGUCGACUCUAGAAAACAUG”, for which the binding signal in test [1] was 1.22 log2 enrichment (interaction score); in test [2], 2.62 log2 enrichment (interaction score); in [3], 5.41 log2 enrichment (interaction score); in [4], 1.33 log2 enrichment (interaction score).

Consider “GGCUAGAACUAGUGGAUCCCCCGGCGCCCGGCGGCUCGAGCCCGGGUAAGUGUAAGUAGUCUGCAUGCCGCCGGGCGCCAUGCCUGCAGGUCGACUCUAGAAAACAUG”, for which the binding signal in test [5] was 1.93 log2 enrichment (interaction score); in [6], 5.07 log2 enrichment (interaction score); in test [7], 4.81 log2 enrichment (interaction score); in test [8], 0.28 log2 enrichment (interaction score).

Consider “GGCUAGAACUAGUGGAUCCCCCGGCGCCCGGCGGCUCGAGCCCGGGUAAGUCUAAAUAGUCUGCAUGCCGCCGGGCGCCAUGCCUGCAGGUCGACUCUAGAAAACAUG”, for which the binding signal in test [9] was 1.08 log2 enrichment (interaction score); in [10], 2.68 log2 enrichment (interaction score).

For the sequence “GGCUAGAACUAGUGGAUCCCCCGGCGCCCGGCGGCUCGAGCCCGGGUAAGUGUAAAUAGUCUGCAUGCCGCCGGGCGCCAUGCCUGCAGGUCGACUCUAGAAAACAUG”, the binding signal was 2.98 log2 enrichment (interaction score) in test [1]; 4.75 log2 enrichment (interaction score) in test [3]; 4.62 log2 enrichment (interaction score) in [5]; 4.19 log2 enrichment (interaction score) in test [11]; 3.57 log2 enrichment (interaction score) in [12]; 4.43 log2 enrichment (interaction score) in test [7]. Also, the binding signal is 3.22 log2 enrichment (interaction score) in test [13]; 1.82 log2 enrichment (interaction score) in test [14]; 3.58 log2 enrichment (interaction score) in [15]; 4.16 log2 enrichment (interaction score) in test [4]; 5.05 log2 enrichment (interaction score) in test [16].

As to “GGCUAGAACUAGUGGAUCCCCCGGCGCCCGGCGGCUCGAGCCCGGGUAAGUGUCAAUAGUCUGCAUGCCGCCGGGCGCCAUGCCUGCAGGUCGACUCUAGAAAACAUG”, the binding signal in [17] is 5.14 log2 enrichment (interaction score).

Consider “GGCUAGAACUAGUGGAUCCCCCGGCGCCCGGCGGCUCGAGCCCGGGUAAGUGUAAUUAGUCUGCAUGCCGCCGGGCGCCAUGCCUGCAGGUCGACUCUAGAAAACAUG”, for which the binding signal in test [18] is 4.22 log2 enrichment (interaction score); in test [5], 1.31 log2 enrichment (interaction score); in [6], 3.31 log2 enrichment (interaction score); in test [7], 3.45 log2 enrichment (interaction score); in test [14], 3.22 log2 enrichment (interaction score); in test [8], 3.82 log2 enrichment (interaction score).

As for “GGCUAGAACUAGUGGAUCCCCCGGCGCCCGGCGGCUCGAGCCCGGGUAAGUUUAAAUAGUCUGCAUGCCGCCGGGCGCCAUGCCUGCAGGUCGACUCUAGAAAACAUG”, the binding signal in test [9] is 3.09 log2 enrichment (interaction score).

Consider “GGCUAGAACUAGUGGAUCCCCCGGCGCCCGGCGGCUCGAGCCCGGGUAAGUGUAUAUAGUCUGCAUGCCGCCGGGCGCCAUGCCUGCAGGUCGACUCUAGAAAACAUG”, for which the values for the binding signal in test [1], in [3] and in [4] were 1.22 log2 enrichment (interaction score), 5.97 log2 enrichment (interaction score) and 2.47 log2 enrichment (interaction score), respectively.

As for “GGCUAGAACUAGUGGAUCCCCCGGCGCCCGGCGGCUCGAGCCCGGGUAAGUGAAAAUAGUCUGCAUGCCGCCGGGCGCCAUGCCUGCAGGUCGACUCUAGAAAACAUG”, the binding signal in [16] is 3.42 log2 enrichment (interaction score).

In the case of “GGCUAGAACUAGUGGAUCCCCCGGCGCCCGGCGGCUCGAGCCCGGGUAAGUGUUAAUAGUCUGCAUGCCGCCGGGCGCCAUGCCUGCAGGUCGACUCUAGAAAACAUG”, the results for the binding signal in test [19], in test [20] and in test [17] were 3.52 log2 enrichment (interaction score), 2.08 log2 enrichment (interaction score) and 2.38 log2 enrichment (interaction score), respectively.
